Bioassay records from PubChem BioAssay.
Shown are actives, neighbours in structure and some others; about 3.6% of the full set was active somewhere.
Epigenetic reg – derepresses silenced GFP reporter in murine cells. murine LDR cells, GFP reporter derepression, 30 h. Potency, µM (series often up to 53.9 µM), hits mostly activators. 280,000 compounds, 0.2% hits; note: nearly all actives have a fitted effect of over 60% in size
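In this reporter-derepression format, murine cells bearing a silenced integrated CMV-GFP locus incubate with test compound (30 h, 37 C), then are washed and imaged; fluorescent objects of 20–120 um count as induced cells.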
NPSR antag – neuropeptide S receptor (human) antagonism, cAMP. Q6W5P4. AID 1461. Potency, µM (titrated, usually from 38.3 µM), actives largely listed as inhibitors. CHO-NPSR cells, cAMP TR-FRET, antagonist mode. 220,000 compounds, 1% hits; note: nearly all actives have a fitted effect of over 50% in size
KDM4E inh – JMJD2E (human) inhibition. AID 2147. 230,000 compounds, 1.6% hits. JMJD2E catalytic domain, FDH-coupled NADH fluorescence (FDH is formaldehyde dehydrogenase). Potency, µM (doses to about 57.1 µM), actives largely listed as inhibitors; active = well fitted inhibition curve with a large enough effect, not every such curve was filed as active; inconclusive = small, poorly fitted or top-dose-only effect, or another doubt; inactive = no such curve, though single readings can be large or run the other way; note: nearly all actives have a fitted effect of over 50% in size
Target sequence (B2RXH2 1-337 limits assumed): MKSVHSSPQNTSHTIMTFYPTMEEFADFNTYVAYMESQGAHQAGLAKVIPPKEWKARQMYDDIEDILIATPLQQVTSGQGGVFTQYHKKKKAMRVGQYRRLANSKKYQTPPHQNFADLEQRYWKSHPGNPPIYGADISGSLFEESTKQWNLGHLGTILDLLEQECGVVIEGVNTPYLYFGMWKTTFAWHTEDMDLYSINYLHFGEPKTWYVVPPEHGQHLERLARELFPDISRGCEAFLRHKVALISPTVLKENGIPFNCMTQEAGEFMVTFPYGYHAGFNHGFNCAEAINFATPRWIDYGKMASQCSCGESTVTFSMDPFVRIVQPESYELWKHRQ
IMPase Li inh – membrane-permeable IMPase blocker, potentiated with lithium; CHO-M1 cells, IP1 TR-FRET (IP-One), carbachol + lithium; Potency, µM (doses to about 59.4 µM), most hits filed as inhibitors; 210,000 compounds, 0.35% hits; AID 1457;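 note: IP1 builds up when IMPase is blocked and the TR-FRET signal falls; nearly all actives have a fitted effect of over 50% in size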
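Steps: plate 2000 CHO-M1 cells per well and culture 16–30 h; add compound and lithium; incubate 30 min, 37C; add d2-IP1 tracer and Eu cryptate anti-IP1 antibody in lysis buffer; read after 10 min at room temperature.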
Sfp PPTase inh – blocks B. subtilis Sfp PPTase activity | Potency, µM, actives largely listed as inhibitors | AID 1490 | Q9F4F7 | Biochemical Sfp PPTase activity, qHTS | 310,000 compounds, 3.5% hits;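 note: the enzyme is Sfp with the accession as filed and its product quenches rhodamine fluorescence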
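Fluorescence-quenching assay with 15 nM Sfp, 5 uM rhodamine-CoA and 12.5 uM BHQ-2-labelled ybbR peptide in pH 7.6 Hepes/MgCl2 buffer. Enzyme was pre-incubated with compound for 15 min at room temperature. Rate was taken from the 30-min fluorescence change (525/598 nm).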
KAT2A inh – blocks human GCN5L2 histone acetyltransferase. Q92830. GCN5L2 HAT assay, ThioGlo1 CoA-SH fluorescence. Potency, µM (titrated, usually from 58.9 µM), most hits filed as inhibitors. 390,000 compounds, 0.21% hits. AID 504327
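Titration-based screen in which CoA formation is detected via maleimide probe ThioGlo1 (50uM) turning fluorescent on thiol reaction; substrates H3(1-25) 75uM and acetyl-CoA 70uM, GCN5L2 20nM, 20 min incubation at room temperature.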
Numbers stand for hits; n = inactive; u = inconclusive; x = no result shown; [ ] = another dose, or the depositor's remark. Unless noted, calls come from the whole dose curve; as a rule, active = well fitted curve in the direction sought with a large enough effect; inconclusive = small, poorly fitted or top-dose-only effect, or another doubt; inactive = no such curve, though single readings can be large; an effect the other way counts as inactive or inconclusive.

SMILES | Epigenetic reg | NPSR antag | KDM4E inh | IMPase Li inh | Sfp PPTase inh | KAT2A inh
CCCCCCCn1c2c(c(=N)c3c1CCC3)CCCC2 | n | n | 3.55µM | n | n | n
CN1C(=O)CC2(C=CC(=O)C=C2OC(=O)c2ccccc2)c2ccccc21 (centres undefined) | x | x | x | x | n | x
CCN(CC)c1ccc(/C=N/NC(=O)c2ccc3nc[nH]c3c2)c(O)c1 | n | n | u | x | n | n
Cc1onc(-c2ccccc2)c1C(=O)N(Cc1ccco1)Cc1cccs1 | u | u | n | n | 40µM | n
O=C(O)c1ccc(Cl)c(S(=O)(=O)Nc2ccccc2)c1 | n | x | x | x | x | x
CCCCOC(=O)c1ccc(NC(=S)NC(=O)c2c(Br)c(C)nn2C)cc1 | n | n | n | n | 4.47µM | n
COC(=O)Cc1[nH]c(=S)[nH]c1C(=O)OC | n | n | n | x | 56µM | n
COc1ccc(N2CCN(C(c3ccco3)c3sc4nc(C)nn4c3O)CC2)cc1 (centres undefined) | n | n | n | n | n | n
COc1ccc(C)cc1NC(=O)C1CCN(S(=O)(=O)c2ccc3c(c2)CCCN3C(C)=O)CC1 | n | x | x | x | x | n
O=C(C[n+]1cc(-c2ccc(Cl)cc2)n2c1CCC2)Nc1nc(-c2ccc(F)cc2)cs1 | n | n | n | x | 45µM | n
O=C(COc1ccc2ccccc2c1)NNC(=O)Cc1ccccc1 | n | n | n | u | n | n
O=C(C1=C(O)C(=O)N(Cc2ccco2)C1c1cccs1)c1cccs1 (centres undefined) | n | n | n | n | n | n
CCC1(c2ccc(O)cc2)NC(=O)NC1=O (centres undefined) | x | x | x | x | n | n
CCOc1ccc(N=C/C=C/c2ccccc2)c(O)c1 | n | n | 10µM | x | 50µM | n
CSc1nc2ccc(Cl)cc2[nH]1 | n | n | n | n | n | n
Cc1cc(NC(CC(C)C)C(=O)O)nc(Cc2ccccc2)n1 (centres undefined) | n | n | n | n | n | n
CCOC(=O)c1c(/N=C/N(C)C)sc(/C=N/Nc2ccccc2)c1-c1ccc(Cl)cc1 | 11µM | n | n | n | n | n
CCCOCC(C)OCC(C)O (centres undefined) | x | x | x | n | x | x
CCC(C)C(NC(=O)OC(C)(C)C)C(=O)NC1COC2CC(n3cc(C)c(=O)[nH]c3=O)OC12 (centres undefined) | x | x | x | x | n | x
CCC(=O)Nc1ccc(OCc2nc3ccccc3s2)cc1 | n | n | n | n | 45µM | n
NC(C(=O)O)c1cccc(O)c1 (centres undefined) | n | x | x | n | n | n
Cc1cc(Br)ccc1NC(=O)C(NS(=O)(=O)c1cccs1)c1ccccc1 (centres undefined) | n | x | x | x | x | n
Cn1cnnc1SCc1ccc(-c2ccc(Br)cc2)o1 | n | n | n | n | 44.7µM | n
Cc1ccccc1OCC(=O)Nc1ccc(-c2nc3cc(Cl)cc(Cl)c3o2)cc1 | n | x | x | x | x | n
O=C1/C(=C\c2ccco2)CCC/C1=C\c1ccco1 | u | n | n | n | 11µM | u
SMILES | Epigenetic reg | NPSR antag | KDM4E inh | IMPase Li inh | Sfp PPTase inh | KAT2A inh
O=C(NC(c1ccccc1)c1ccccc1)c1ccc(Br)o1 | n | n | n | n | n | n
COc1ccc(CN(C(=O)c2ccc(-c3ccccc3)[nH]2)C(C(=O)NC(C)(C)C)c2ccncc2)cc1 (centres undefined) | n | n | n | n | 45µM | n
O=c1nc2n(c3ccccc13)Cc1ccccc1-2 | n | n | u | n | n | n
CN(C)c1cc(Nc2ccc(O)cc2)c([N+](=O)[O-])c2nonc12 | n | n | n | x | n | n
Nc1c(C(=O)NCc2cccnc2)sc(=S)n1-c1ccccc1 | n | n | n | n | 12.6µM | n
Oc1cccc(C=Nc2cccc3ccccc23)c1O | x | x | x | x | 13µM | u
COc1ccccc1-c1nc(NCc2ccccc2)c2ccccc2n1 | n | x | n | n | u | n
CCc1ccc(CCC(=O)Nc2nccs2)o1 | n | n | n | n | 8.9µM | n
